According to PubChem BioAssay AID1117280 (The Scripps Research Institute Molecular Screening Center, 2014):
In all, about 1,100 compounds went through this assay and fewer than 10 were called active.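 Rule for the calls: active = mean activation above a set limit taken from the earlier primary screen (cut at about 11% in these data); inactive = the rest.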 Not all results are given here.

These compounds were tested against Transthyretin (Homo sapiens) (UniProt P02766) (assay: TTR transcription activators, retest, confirmation, cell-based, luminescence, SH-SY5Y, triplicate (AID 1117280;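 note: 0% = DMSO-treated cells and 100% = recombinant Lucia luciferase without cells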)). Settings: SHSY5Y TTR promoter Gaussia luciferase, at 16.7 µM, hits give high values, 100% = purified Lucia enzyme wells, no cells.

activation, inactive:
CCCCc1cc(=O)oc2cc(C)cc(OCc3nn[nH]n3)c12 0.29%
C=C1C(C(C)C)N(C)C2=NC(c3ccccc3)CC(=O)N12 (stereo not given) 0.07%
CCCCN(C)CCNC(=O)C1CCCN(S(=O)(=O)c2cccc3nsnc23)C1 (stereo not given) 0.58%
CCOc1ccc(N=C2NC(=O)S/C2=C\c2ccc(O)cc2)cc1 -2.11%
Cc1cc(C)c(C#N)c(N2CCC(C(N)=O)CC2)n1 -0.71%
CCCCCc1ccc(-c2cn(Cc3ccc4ccccc4c3)nn2)cc1 -0.98%
O=C(NC(=O)c1ccccc1N1CCCCC1)Nc1ccc(Br)cc1 0.23%
Cc1nc(-c2ccc(Cl)cc2)sc1C(=O)NN 1.27%
Cc1c(C#N)c(NC(=O)c2ccccc2)n(Cc2ccccc2)c1C 0.46%
COc1cc(C(C)=O)ccc1OC(C)C(=O)Nc1ccc(S(=O)(=O)N2CCCC2)cc1 (stereo not given) 0.49%
Cc1cccc(C)c1NC(=O)CN1C(=O)C(C)Oc2ccccc21 (stereo not given) -0.02%
O=S(=O)(NCCCN1CCOCC1)c1ccc(F)c(Cl)c1 1.67%
O=C(Nc1ccccc1C(=O)N1CCCCCC1)c1ccccc1Cl 0.38%
COc1cc(N2C(=O)CC3(CCCC3)CC2=O)cc(OC)c1OC 0.03%
COc1ccccc1N1CCN(Cc2cc(OC)c3c(c2)OCO3)CC1 1.03%
CCCCOCCCNC(=O)C[C@H]1C[C@@]2(C(=O)OC)C(=C[C@H](C(C)(C)C)O[C@@H]2C)N(CCc2ccc(OC)c(OC)c2)C1=O -0.4%
COc1cccc(-c2cnc(C(O)c3ccccc3OC)[nH]2)c1 (stereo not given) -0.09%
COC(=O)c1cnn2c(C(F)(F)F)cc(-c3ccco3)nc12 -0.89%
Cc1ccc(CN2CCCOCCS2(=O)=O)cc1 0.01%
O=C(CCC(=O)c1cccs1)NCc1ccccc1 -0.16%
O=C(CS(=O)(=O)c1ccccc1)Nc1ccc(S(=O)(=O)Nc2ccccn2)cc1 -0.26%
CCOC(=O)c1cc(-c2ccc(Cl)s2)nc2c1c(C)nn2C 0.17%
CCOc1ccccc1NC(=O)COc1ccc(S(=O)(=O)N2CCCC2)cc1 1.24%
C/C(CC(=O)Nc1ccc(N(C)C)cc1)=N\NC(=O)c1ccccc1F 0.83%
O=C(NNC1=NCCC1)c1cccc(S(=O)(=O)N2CCCCC2)c1 0%
